Measurements from PubChem BioAssay (Tox21).
Inconclusive results are not listed. Activity calls are given as the source filed them. Calls follow the shape of the dose curve; as a rule, active = well fitted curve in the direction sought with a large enough effect in the repeat runs; inconclusive = weak or mixed curves; inactive = no such curve, though single readings can be large; an effect the other way counts as inactive or inconclusive.

What was measured:
[1] = qHTS RealTime-Glo MT Cell Viability Assay in HepG2 cells - 40 hour (AID 1224870); conditions: RealTime-Glo luminescence; series mostly up to 76.8 µM; also: nearly all actives have a fitted effect of over 50% in size
Summary of the method: (§1)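 Real-time viability: cells seeded at 600 per well together with NanoLuc and cell-permeant prosubstrate, compounds added after 5 h incubation. Luminescence tracked at 0, 8, 16, 24, 32 and 40 h of exposure.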

[2] = A CellTox Green Cytotoxicity Assay to monitor cytotoxicity in HEK293 cells - 40 hour (AID 1224871); conditions: CellTox Green fluorescence; series mostly up to 76.8 µM; also: nearly all actives have a fitted effect of over 45% in size
Summary of the method: (§2)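 Nonlytic real-time cytotoxicity: HEK293 + CellTox Green reagent plated, 5 h preincubation, pintool compound addition (23 nL in DMSO), 37 C for 40 h, fluorescence measured at successive time points.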

[3] = qHTS RealTime-Glo MT Cell Viability Assay in HEK293 cells - 16 hour (AID 1224872); conditions: RealTime-Glo luminescence; series mostly up to 76.8 µM; also: top concentration of the series differs between compounds; nearly all actives have a fitted effect of over 50% in size
Summary of the method: (§3)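 Homogeneous bioluminescent viability format in HEK293 cells (600 cells/well). Following 5 h at 37 C/5% CO2, 23 nL compound was pintooled; the signal was measured repeatedly during 40 h incubation.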

[4] = qHTS RealTime-Glo MT Cell Viability Assay in HepG2 cells - 8 hour (AID 1224873); conditions: RealTime-Glo luminescence; series mostly up to 76.8 µM; also: nearly all actives have a fitted effect of over 55% in size
Summary of the method: as §1

[5] = A CellTox Green Cytotoxicity Assay to monitor cytotoxicity in HEK293 cells - 24 hour (AID 1224875); conditions: CellTox Green fluorescence; series mostly up to 76.8 µM; also: nearly all actives have a fitted effect of over 45% in size
Summary of the method: as §2

[6] = A CellTox Green Cytotoxicity Assay to monitor cytotoxicity in HepG2 cells - 16 hour (AID 1224876); conditions: CellTox Green fluorescence; series mostly up to 76.8 µM; also: nearly all actives have a fitted effect of over 45% in size
Summary of the method: (§4)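 Read-out is fluorescence of a cyanine dye excluded from live cells that stains DNA of dead HepG2 cells, with signal proportional to cytotoxicity. Plates were read at 0, 8, 16, 24, 32 and 40 h after compound addition.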

[7] = A CellTox Green Cytotoxicity Assay to monitor cytotoxicity in HepG2 cells - 24 hour (AID 1224878); conditions: CellTox Green fluorescence; series mostly up to 76.8 µM; also: nearly all actives have a fitted effect of over 45% in size
Summary of the method: as §4

[8] = A CellTox Green Cytotoxicity Assay to monitor cytotoxicity in HepG2 cells - 40 hour (AID 1224879); conditions: CellTox Green fluorescence; series mostly up to 76.8 µM; also: nearly all actives have a fitted effect of over 40% in size
Summary of the method: as §4

[9] = qHTS RealTime-Glo MT Cell Viability Assay in HEK293 cells - 0 hour (AID 1224880); conditions: RealTime-Glo luminescence; series mostly up to 76.8 µM
Summary of the method: (§5)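 Cells were seeded together with NanoLuc luciferase and a prosubstrate that viable cells reduce to a luciferase substrate. After a 5 h incubation at 37 C/5% CO2, compounds were added and luminescence was measured repeatedly during 40 h of treatment.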

[10] = A CellTox Green Cytotoxicity Assay to monitor cytotoxicity in HEK293 cells - 32 hour (AID 1224881); conditions: CellTox Green fluorescence; series mostly up to 76.8 µM; also: nearly all actives have a fitted effect of over 40% in size
Summary of the method: as §2

[11] = A CellTox Green Cytotoxicity Assay to monitor cytotoxicity in HepG2 cells - 0 hour (AID 1224882); conditions: CellTox Green fluorescence; series mostly up to 76.8 µM; also: nearly all actives have a fitted effect of over 35% in size
Summary of the method: as §4

[12] = A CellTox Green Cytotoxicity Assay to monitor cytotoxicity in HepG2 cells - 32 hour (AID 1224883); conditions: CellTox Green fluorescence; series mostly up to 76.8 µM; also: nearly all actives have a fitted effect of over 50% in size
Summary of the method: as §4

[13] = qHTS RealTime-Glo MT Cell Viability Assay in HepG2 cells - 16 hour (AID 1224885); conditions: RealTime-Glo luminescence; series mostly up to 76.8 µM; also: nearly all actives have a fitted effect of over 50% in size
Summary of the method: (§6)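 Cell number in HepG2 cultures estimated from NanoLuc luminescence generated by metabolic reduction of a prosubstrate by living cells. The homogeneous, nonlytic format allowed repeated reads at 0, 8, 16, 24, 32 and 40 h of compound exposure.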

[14] = qHTS RealTime-Glo MT Cell Viability Assay in HEK293 cells - 24 hour (AID 1224886); conditions: RealTime-Glo luminescence; series mostly up to 76.8 µM
Summary of the method: as §3

[15] = qHTS RealTime-Glo MT Cell Viability Assay in HEK293 cells - 8 hour (AID 1224887); conditions: RealTime-Glo luminescence; series mostly up to 76.8 µM
Summary of the method: as §5

[16] = A CellTox Green Cytotoxicity Assay to monitor cytotoxicity in HEK293 cells - 16 hour (AID 1224888); conditions: CellTox Green fluorescence; series mostly up to 76.8 µM; also: nearly all actives have a fitted effect of over 35% in size
Summary of the method: as §2

[17] = qHTS RealTime-Glo MT Cell Viability Assay in HepG2 cells - 0 hour (AID 1224889); conditions: RealTime-Glo luminescence; series mostly up to 76.8 µM; also: nearly all actives have a fitted effect of over 50% in size
Summary of the method: as §6

[18] = A CellTox Green Cytotoxicity Assay to monitor cytotoxicity in HEK293 cells - 8 hour (AID 1224884); conditions: CellTox Green fluorescence; series mostly up to 76.8 µM; also: nearly all actives have a fitted effect of over 35% in size
Summary of the method: as §2

[19] = qHTS RealTime-Glo MT Cell Viability Assay in HEK293 cells - 40 hour (AID 1224874); conditions: RealTime-Glo luminescence; max response: stronger effect = lower value; also: nearly all actives have a fitted effect of over 50% in size
Summary of the method: as §5
% is scaled to controls: 0 for no effect and ±100 for the full control effect.

Clc1cc(Cl)nc(Cl)n1
inactive: Potency [1] | Potency [2] | Potency [3] | Potency [4] | Potency [5] | Potency [6] | Potency [7] | Potency [8] | Potency [9] | Potency [10] | Potency [11] | Potency [12] | Potency [13] | Potency [14] | Potency [15] | Potency [16] | Potency [17]

CCCCCCCC/C=C\CCCCCCCCCCCC(=O)O
inactive: Potency [1] | Potency [2] | Potency [3] | Potency [4] | Potency [5] | Potency [6] | Potency [7] | Potency [8] | Potency [9] | Potency [11] | Potency [12] | Potency [18] | Potency [13] | Potency [14] | Potency [15] | Potency [16] | Potency [17]

CC(C)=CC(=O)C=C(C)C
inactive: Potency [1] | Potency [2] | Potency [3] | Potency [4] | max response [19] 9.12% | Potency [5] | Potency [6] | Potency [7] | Potency [8] | Potency [9] | Potency [11] | Potency [12] | Potency [18] | Potency [13] | Potency [14] | Potency [15] | Potency [16] | Potency [17]

COc1ccc(OC(=O)N(CC(=O)O)Cc2ccc(OCCc3nc(-c4ccccc4)oc3C)cc2)cc1
inactive: Potency [1] | Potency [2] | Potency [3] | Potency [4] | max response [19] -9.99% | Potency [5] | Potency [6] | Potency [7] | Potency [8] | Potency [9] | Potency [10] | Potency [11] | Potency [12] | Potency [18] | Potency [13] | Potency [14] | Potency [15] | Potency [16] | Potency [17]
